Experimental data published in PubChem BioAssay (NCI).
Values joined by “and” are separate entries in the source; they are usually repeats but may differ in a detail not shown here. Equal entries are not always repeated. The panel holds about 79,000 compounds, 15% with a hit somewhere; the sample as a whole holds those more often. More than one record can exist for a structure, and the calls need not agree. Active and inactive are the calls of the source. No stated cut-off is given here; in the data, active means growth inhibition above about 70%; inactive means the rest.

What was measured:
[1] = NCI Yeast Anticancer Drug Screen. Data for the rad50 strain (AID 155);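 further: 0% = growth of vehicle-only cultures of the same strain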; conditions: S. cerevisiae rad50 strain growth inhibition, stronger effect = higher value
Procedure, shortened: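 Genetically altered yeast (DNA repair pathway); compound treatment; growth inhibition vs vehicle ctrl.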

[2] = NCI Yeast Anticancer Drug Screen. Data for the mec2-1 strain (AID 157); conditions: S. cerevisiae mec2-1 strain, stronger effect = higher value
Procedure, shortened: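 Growth inhibition is read against vehicle-treated controls after compound exposure of the mec2-1 yeast strain, which is defective in DNA damage repair or cell cycle control.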

[3] = NCI Yeast Anticancer Drug Screen. Data for the sgs1 mgt1 strain (AID 161);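 further: 0% = growth of cultures given vehicle only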; conditions: S. cerevisiae sgs1 mgt1 strain, stronger effect = higher value
Procedure, shortened: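 Growth of a repair-deficient yeast mutant was monitored after compound treatment and expressed as inhibition relative to vehicle-treated cultures.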

[4] = NCI Yeast Anticancer Drug Screen. Data for the cln2 rad14 strain (AID 165);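 further: 0% = growth equal to vehicle treated cultures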; conditions: S. cerevisiae cln2 rad14 strain, stronger effect = higher value
Procedure, shortened: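 Growth inhibition, relative to vehicle-treated controls, is the read-out. The test organism is a yeast strain with defined genetic alterations, cln2 rad14.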

[5] = NCI Yeast Anticancer Drug Screen. Data for the bub3 strain (AID 167); conditions: S. cerevisiae bub3 mutant strain, stronger effect = higher value
Procedure, shortened: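 Yeast carrying a defined mutation is treated with each compound, and growth is compared with that of vehicle-exposed cells to give inhibition.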

[6] = NCI Yeast Anticancer Drug Screen. Data for the mlh1 rad18 strain (AID 175); conditions: S. cerevisiae mlh1 rad18 strain growth inhibition, stronger effect = higher value
Procedure, shortened: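 Cells of a genetically altered yeast strain, deficient in DNA damage repair, were treated with compound. Their growth was then compared with that of vehicle-treated cultures to give inhibition.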

[7] = at 5.0 µM (retest, dose inferred, filed as 0.5)
[8] = at 50.0 µM (retest, dose inferred, filed as 5.0)

Measured: growth inhibition

CCC[CH2][Sn]1([CH2]CCC)[O]CC[S]1
active: [1]; [7] 83% | [1]; [8] 99% | [1]; at 50.0 µM 99.1% | [2]; [7] 87% | [2]; [8] 99% | [2]; at 50.0 µM 99% | [3]; [7] 81% | [3]; [8] 99% | [3]; at 50.0 µM 98.2% | [4]; [7] 78% | [4]; [8] 99% | [4]; at 50.0 µM 97.3% | [5]; [7] 87% | [5]; [8] 99% | [5]; at 50.0 µM 96.1% | [6]; [7] 84% | [6]; [8] 99% | [6]; at 50.0 µM 99.2%

CC(C)NCC(O)c1ccc(O)c(O)c1.[Pt].c1ccc([PH+](c2ccccc2)c2ccccc2)cc1.c1ccc([PH+](c2ccccc2)c2ccccc2)cc1
active: [1]; [8] 99% | [1]; at 50.0 µM 98.7% | [2]; [8] 98% | [2]; at 50.0 µM 98.8% | [3]; [8] 99% | [3]; at 50.0 µM 99% | [4]; [8] 86% | [4]; at 50.0 µM 97.8% | [5]; [8] 98% | [5]; at 50.0 µM 98.8% | [6]; [8] 99% | [6]; at 50.0 µM 98.8%
inactive: [1]; [7] -7% | [2]; [7] -6% | [3]; [7] -8% | [4]; [7] 11% | [5]; [7] -26% | [6]; [7] 9%

CCCCCCCCCCCCN=C(N)N
inactive: [4]; [7] 59%
active: [1]; [7] 80% | [1]; [8] 98% | [1]; at 50.0 µM 99.1% | [2]; [7] 72% | [2]; [8] 99% | [2]; at 50.0 µM 99.3% | [3]; [7] 87% | [3]; [8] 99% | [3]; at 50.0 µM 99% | [4]; [8] 98% | [4]; at 50.0 µM 98.5% | [5]; [7] 96% | [5]; [8] 99% | [5]; at 50.0 µM 99.4% | [6]; [7] 71% | [6]; [8] 98% | [6]; at 50.0 µM 98.4%

COc1cc(C(c2c(O)c3ccccc3oc2=O)c2c(O)c3ccccc3oc2=O)cc(OC)c1O
inactive: [1]; [7] 4% | [1]; [8] 20% | [2]; [7] -2% | [2]; [8] 19% | [2]; at 50.0 µM 44.3% | [3]; [7] -2% | [3]; [8] 12% | [3]; at 50.0 µM 54.7% | [4]; [7] 0% | [4]; [8] 0% | [5]; [7] -5% | [5]; [8] -10% | [5]; at 50.0 µM 50% | [6]; [7] -7% | [6]; [8] 2%
active: [1]; at 50.0 µM 75% | [4]; at 50.0 µM 70.8% | [6]; at 50.0 µM 90.6%

CNC(=O)N1CN(c2ccccc2)C2(CCN(CCCC(=O)c3ccc(F)cc3)CC2)C1=O
active: [4]; at 50.0 µM 70.3% | [5]; at 50.0 µM 76%
inactive: [1]; [7] -7% | [1]; [8] 31% | [1]; at 50.0 µM 51.5% | [2]; [7] -14% | [2]; [8] 23% | [2]; at 50.0 µM 37.9% | [3]; [7] -3% | [3]; [8] 40% | [3]; at 50.0 µM 68.3% | [4]; [7] 5% | [4]; [8] 67% | [5]; [7] 5% | [5]; [8] 59% | [6]; [7] -20% | [6]; [8] 39% | [6]; at 50.0 µM 68.3%

Cn1cc(/C=C/[N+](=O)[O-])c2ccccc21
inactive: [1]; [7] 7% | [2]; [7] -2% | [3]; [7] 2% | [4]; [7] 26% | [5]; [7] 22% | [6]; [7] 19%
active: [1]; [8] 95% | [1]; at 50.0 µM 97.1% | [2]; [8] 96% | [2]; at 50.0 µM 97.3% | [3]; [8] 97% | [3]; at 50.0 µM 98.4% | [4]; [8] 98% | [4]; at 50.0 µM 96.5% | [5]; [8] 97% | [5]; at 50.0 µM 97.7% | [6]; [8] 97% | [6]; at 50.0 µM 97.3%

C[CH2][Hg][Cl]
100% (active) and 46% (inactive): [2]; [7]
99% (active) and 48% (inactive): [1]; [7]
99% (active) and 35% (inactive): [6]; [7]
active: [1]; [8] 99% | [1]; at 50.0 µM 93.1% | [2]; [8] 100% and 93% | [2]; at 50.0 µM 95% | [3]; [7] 100% | [3]; [8] 100% and 99% | [3]; at 50.0 µM 94.5% | [4]; [7] 99% and 86% | [4]; [8] 99% | [4]; at 50.0 µM 93.3% | [5]; [7] 100% | [5]; [8] 99% | [5]; at 50.0 µM 93.7% | [6]; [8] 99% | [6]; at 50.0 µM 93.2%

O=P(Nc1cccc(Cl)c1)(Oc1ccccc1)N(CCCl)CCCl (configuration not stated)
inactive: [1]; [7] 40% | [1]; [8] 40% | [2]; [7] 30% | [2]; [8] 30% | [3]; [7] 43% | [3]; [8] 43% | [4]; [7] 20% | [4]; [8] 20% | [5]; [7] 26% | [5]; [8] 26% | [6]; [7] 21% | [6]; [8] 21%
active: [1]; at 50.0 µM 90.2% | [2]; at 50.0 µM 90.2% | [3]; at 50.0 µM 92.1% | [4]; at 50.0 µM 89.8% | [5]; at 50.0 µM 88.7% | [6]; at 50.0 µM 88.2%

C[C@@H]1CCC2[C@@H](C)[C@H](O[C@H]3O[C@@H]4O[C@@]5(C)CCC6[C@H](C)CCC([C@H]3C)[C@]64OO5)O[C@@H]3O[C@@]4(C)CCC1[C@@]23OO4 (some centres not stated)
active: [1]; [7] 92% | [1]; [8] 93% | [1]; at 50.0 µM 90.2% | [2]; [7] 95% | [2]; [8] 94% | [2]; at 50.0 µM 91.6% | [3]; [7] 94% | [3]; [8] 95% | [3]; at 50.0 µM 92% | [4]; [7] 79% | [4]; [8] 93% | [4]; at 50.0 µM 89.7% | [5]; [7] 92% | [5]; [8] 94% | [5]; at 50.0 µM 91.2% | [6]; [7] 93% | [6]; [8] 93% | [6]; at 50.0 µM 90.8%
